Measured values reported in PubChem BioAssay (NCATS).
Results filed as inconclusive are left out. Calls of active or inactive are those of the source. Calls come from the whole dose curve; as a rule, active = well fitted inhibition curve with a large enough effect; inconclusive = small, poorly fitted or top-dose-only effect; inactive = no such curve, though single readings can be large or run the other way. Where a SMILES comes first, the peptide text is derived from it. The star is where a group is joined. AMC = Cc1cc(=O)oc2cc(N*)ccc12; Cbz = O=C(OCc1ccccc1)*; PhAc = O=C(Cc1ccccc1)*

tested on: Zika virus NS2B-NS3 protease (unlinked complex); test: Primary screen GU Rhodamine qHTS for Zika virus inhibitors: Unlinked NS2B-NS3 protease assay (AID 1347159); details: Recombinant ZIKV NS2B-NS3 protease, Rhodamine110 substrate fluorescence; series mostly up to 107 µM; note: nearly all actives have a fitted effect of over 60% in size
How it was run: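 Percent inhibition came from the 15-min rise in Rhodamine110 fluorescence (1.5 microM substrate, ~15% conversion), normalized to no-inhibitor and no-enzyme wells and Hill-fitted. Unlinked protease, 25 nM, pH 8.0 Tris buffer; compounds up to 114 microM, 15-min preincubation.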
Potency is the fitted concentration of half-maximal effect.

Row | Compound | Potency
1 | O=C(O)c1cccc(CN2C(=O)/C(=C(\c3ccccc3)c3ccc(Cl)cc3)c3ccccc32)c1 | 1.41 µM (active)
2 | O=C(OC(C(F)(F)F)C(F)(F)F)N1CCN(Cc2cccc(Oc3ccccc3)c2)CC1 | inactive
3 | CC(C)C1CCC(C(=O)N[C@@H](Cc2ccccc2)C(=O)O)CC1 (stereo partly specified) | 31.6 µM (active)
4 | CC(=O)OC1CCC2(C)C(CCC3(C)C2CC=C2C4CC(C)(C)CCC4(C)CCC23C)C1(C)C(=O)O (stereo unspecified) | 7.08 µM (active)
5 | C[C@@H]1O[C@@H](O[C@H]2[C@H](O[C@H]3[C@H](O[C@H]4CC[C@@]5(C)C(CC[C@]6(C)C5CC=C5[C@@H]7CC(C)(C)C[C@@H](O)[C@]7(C)CC[C@]56C)[C@@]4(C)CO)O[C@H](C(=O)O)[C@@H](O)[C@@H]3O)O[C@H](C(=O)O)[C@H](O)[C@@H]2O)[C@H](O)[C@H](O)[C@H]1O (stereo partly specified) | inactive
6 | COc1cccc(C)c1C(=O)O[C@@H]1C[C@H](O[C@H]2[C@H](O)C[C@H](O[C@@H]3CCC[C@H]4[C@H]3C=C[C@@H]3CCCC/C=C/[C@H]5C=C(C(=O)O)[C@@H](C)C[C@@]56OC(=O)C(=C6O)OC(=O)[C@@]34C)O[C@@H]2C)O[C@H](C)[C@H]1O | inactive
7 | O=C(O)CC/C=C\C[C@H]1CO[C@@H](c2ccccc2Cl)O[C@H]1c1ccccc1O | inactive
8 | C=C1CCC[C@]2(C)CC[C@@](O)(C(=C)C(=O)O)C[C@@H]12 | 11.2 µM (active)
9 | Cc1cc(-n2c(=O)[nH]c(=O)n(C)c2=O)ccc1Oc1ccc(SC(F)(F)F)cc1 | 15.8 µM (active)
10 | Cc1c(Cc2ccc3ccccc3n2)c2cc(F)ccc2n1CC(=O)O | 35.5 µM (active)
11 | CC1(C(=O)O)CCCC2(C)C3CC4C5CC3(CCC12)CC45C (stereo unspecified) | 10 µM (active)
12 | C=C(C)[C@H]1CC[C@]2(C(=O)O)CC[C@]3(C)C(CCC4[C@@]5(C)CCC(=O)C(C)(C)C5CC[C@]43C)C12 (stereo partly specified) | 7.08 µM (active)
13 | Cc1cc(O[C@@H]2O[C@H](COC(=O)CC(=O)O)[C@@H](O)[C@H](O)[C@H]2O)c(C(C)C)cc1O | inactive
14 | O=C(O)[C@H](Cc1ccccc1)Oc1ccc(-c2ccccc2)cc1 | 35.5 µM (active)
15 | COCc1c(O)c(C(=O)O)c(C)c2c1OC(=O)c1c(C)cc(O)c(CO)c1O2 | 28.2 µM (active)
16 | Cc1ccccc1-n1nc(-c2c(-c3ccc(F)cc3)nn3c2NC[C@@H](CO)C3)ccc1=O | inactive
17 | C=C1CCC2C(C)(C)CC(O)CC2(C)C1CCC(C)CC(=O)O (stereo unspecified) | 11.2 µM (active)
18 | Cn1cc(-c2c[nH]c3ncnc(N4CCOCC4)c23)cn1 | inactive

Row | Compound | Potency
19 | COc1c(-c2ccc(O)cc2)cc(OC)c2c1oc1cc(O)c(OC3OC(CO)C(O)C3O)cc12 (stereo unspecified) | 15.8 µM (active)
20 | CC(C)=C1CC2C(CCC2(C)O)C(C)(O)CC1=O (stereo unspecified) | inactive
21 | COc1cc(Cc2cnc(N)nc2N)c(C(C)C)cc1OC | inactive
22 | CC1OC(OC2C(OC3C(O[C@H]4CC[C@@]5(C)C(CC[C@]6(C)C5CC=C5C7CC(C)(C)CC(O)[C@]7(C)CC[C@]56C)C4(C)C)OC(C(=O)O)C(O)C3O)OCC(O)C2O)C(O)C(O)C1O (stereo partly specified) | 7.94 µM (active)
23 | CC(C)c1ccc2c(c1)C(O)CC1C(C)(CO)CCCC21C (stereo unspecified) | inactive
24 | O=C(N[C@H](Cc1ccccc1)C(=O)O)c1sc2cc(F)ccc2c1Cl | 39.8 µM (active)
25 | C=C1CCC2C(C)(C)CC(=O)CC2(C)C1CCC(C)CCO (stereo unspecified) | 20 µM (active)
26 | COc1cc(C2Oc3c(OC)cc(CCCO)cc3C2CO)ccc1O (stereo unspecified) | 39.8 µM (active)
27 | Cc1sc(C)c(C(=O)NC2(c3ccc(C(=O)O)cc3)CC2)c1Cc1ccc(C(F)(F)F)cc1 | 17.8 µM (active)
28 | O=C(OCC(O)CO[C@@H]1O[C@H](C(=O)O)[C@@H](O)[C@H](O)[C@H]1O)c1ccccc1 (stereo partly specified) | inactive
29 | CC1(C)C[C@H]2C=C(C=O)[C@]3(C(=O)O)C[C@]3(C)[C@H]2C1 | 22.4 µM (active)
30 | C[C@]12CCC[C@](C)(C(=O)O)C1[C@@H](O)[C@@H](O)C13CC(CCC12)C(CO)(O[C@@H]1O[C@H](CO)[C@@H](O)[C@H](O)[C@H]1O)C3 (stereo partly specified) | inactive
31 | CC(C)=CCc1cc(O[C@@H]2O[C@H](CO[C@@H]3OC[C@](O)(CO)[C@H]3O)[C@@H](O)[C@H](O)[C@H]2O)ccc1O | inactive
32 | Cc1cc(=O)oc2cc(NC(=O)[C@H](CCC(=O)O)NC(=O)[C@H](CC(C)C)NC(=O)[C@H](CC(C)C)NC(=O)OCc3ccccc3)ccc12 (Cbz-Leu-Leu-Glu-{AMC}) | inactive
33 | C=C1CCC2[C@@](C)(C(=O)O)CCC[C@@]2(C)[C@@H]1CCc1ccoc1 (stereo partly specified) | 10 µM (active)
34 | C[C@@H]1O[C@@H](O[C@H]2[C@H](O[C@H]3[C@H](O[C@H]4CC[C@@]5(C)C(CC[C@]6(C)C5CC=C5[C@@H]7CC(C)(C)C[C@@H](O)[C@]7(C)CC[C@]56C)[C@@]4(C)CO)O[C@H](C(=O)O)[C@@H](O)[C@@H]3O)O[C@H](CO)[C@H](O)[C@@H]2O)[C@H](O)[C@H](O)[C@H]1O (stereo partly specified) | inactive
35 | CCOC(=O)CNC(=O)[C@@H]1CCCN1C(=O)Cc1ccccc1 (PhAc-Pro-Gly-OEt) | inactive
36 | CC(C)CC(=O)O[C@@H]1O[C@H](CO)[C@@H](O[C@H]2O[C@H](C)[C@@H](N[C@H]3C=C(CO)[C@@H](O[C@H]4O[C@H](CO)[C@@H](O[C@H]5O[C@H](CO)[C@@H](O[C@H]6O[C@H](CO)[C@@H](O)[C@H](O)[C@H]6O)[C@H](O)[C@H]5O)[C@H](O)[C@H]4O)[C@H](O)[C@H]3O)[C@H](O)[C@H]2O)[C@H](O)[C@H]1O | inactive
